Results from article PMC4336329 (PLoS ONE, 2015).
In all, about 310,000 compounds went through this assay and about 14,000 (4.5%) showed an effect of 50% or more. Effects have a minus sign here. The sample holds strong results, similar compounds and a random draw of the others, so the mix is not that of the screen.

Each compound was assayed against human ether-à-go-go-related gene (hERG) potassium channel (human, UniProt Q12809) (assay: primary screen, population patch clamp on CHO cells stably expressing hERG; higher = less effect of the substance).
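Further: peak tail current of the secondary pulse compared with the same well before compound.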

human ether-à-go-go-related gene (hERG) potassium channel, sequence (Q12809 whole entry, looked up): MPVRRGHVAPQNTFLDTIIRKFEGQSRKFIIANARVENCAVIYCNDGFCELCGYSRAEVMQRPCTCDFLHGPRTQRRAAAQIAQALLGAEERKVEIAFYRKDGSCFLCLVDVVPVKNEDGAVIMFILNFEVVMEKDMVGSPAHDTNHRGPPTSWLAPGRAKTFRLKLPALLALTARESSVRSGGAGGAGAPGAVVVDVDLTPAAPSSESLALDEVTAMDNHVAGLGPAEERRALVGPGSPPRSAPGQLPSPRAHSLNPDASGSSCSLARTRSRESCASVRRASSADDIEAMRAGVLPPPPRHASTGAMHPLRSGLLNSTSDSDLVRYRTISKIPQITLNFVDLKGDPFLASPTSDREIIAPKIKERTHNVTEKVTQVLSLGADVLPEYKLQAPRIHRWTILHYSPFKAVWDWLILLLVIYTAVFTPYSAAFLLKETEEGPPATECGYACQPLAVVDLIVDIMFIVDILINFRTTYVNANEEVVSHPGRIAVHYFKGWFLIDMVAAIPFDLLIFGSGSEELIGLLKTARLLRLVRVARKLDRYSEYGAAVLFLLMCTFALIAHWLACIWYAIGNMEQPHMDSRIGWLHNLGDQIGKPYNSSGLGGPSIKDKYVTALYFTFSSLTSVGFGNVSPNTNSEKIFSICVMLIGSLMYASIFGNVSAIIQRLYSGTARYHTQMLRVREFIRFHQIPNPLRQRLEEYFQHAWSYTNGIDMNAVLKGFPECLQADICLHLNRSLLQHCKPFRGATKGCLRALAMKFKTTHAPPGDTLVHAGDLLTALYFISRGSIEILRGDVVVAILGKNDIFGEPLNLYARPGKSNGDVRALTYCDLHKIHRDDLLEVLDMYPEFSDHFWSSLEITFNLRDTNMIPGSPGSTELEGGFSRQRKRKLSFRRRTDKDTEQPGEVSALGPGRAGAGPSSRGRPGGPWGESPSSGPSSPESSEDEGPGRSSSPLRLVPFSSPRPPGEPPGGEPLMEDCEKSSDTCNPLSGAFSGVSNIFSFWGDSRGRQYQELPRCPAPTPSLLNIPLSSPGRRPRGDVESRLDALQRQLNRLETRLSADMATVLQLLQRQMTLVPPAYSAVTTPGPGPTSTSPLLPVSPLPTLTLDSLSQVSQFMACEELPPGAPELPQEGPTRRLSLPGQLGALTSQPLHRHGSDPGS

Compound | hERG current change (%, negative = inhibition) at 10uM [%]
COc1c(Cl)cc(Cl)cc1C(=O)Nc1ccc(CN2CCCCC2)cc1 | -65.1
Cc1occc1C(=O)N1CCN(c2ccc([N+](=O)[O-])cc2)CC1 | -77.7
CC1CC(C)CN(CCCNC(=O)c2c(O)nc3ccccn3c2=O)C1 (centres unmarked) | 6.75
CCOC(=O)c1cnc2cc(C)nn2c1-c1ccccc1 | 3.92
CCN(CC(=O)NCc1ccc(Cl)cc1)C(=O)CSc1ccccc1F | -19.3
CC(C)(C)c1ccc(O)c(N)c1 | 8.01
COc1ccc(-c2ccc(NS(=O)(=O)c3cc([N+](=O)[O-])c(C)c([N+](=O)[O-])c3)cc2)nn1 | -11.3
CCOc1ccc(C2=CSC3=NCCN23)cc1Cl | -22.8
Cc1ccc(/C=N/NC(=O)C(NC(=O)c2ccccc2)c2n[nH]c(=O)c3ccccc23)cc1 (centres unmarked) | -2.54
CCCCN(C)C(=O)c1nc2ccccn2c1CNCCCn1nnc2ccccc21 | -38
COc1ccc(F)cc1C(=O)C1CCCN(C(=O)c2ocnc2C)C1 (centres unmarked) | -10.1
Cc1ccc(OCC(=O)N2CCN(Cc3ccc4c(c3)OCO4)CC2)cc1C | -24.6
COc1ccc(C2N(C(=O)CN3CCCC3)CCCN2S(=O)(=O)c2ccccc2)cc1 (centres unmarked) | -15.8
Cc1ccccc1NC(=O)c1ccc(Cl)c(NC(=O)c2ccncc2)c1 | -32.1
C/C(N)=C(/C#N)C(=O)CSc1nn(-c2ccc(Cl)cc2)c(=S)s1 | 12.9
Cc1ccc(C)c(SCC(=O)N(C)CC(=O)Nc2ccc(N3CCOCC3)cc2)c1 | -5.12
Cc1ccc(S(=O)(=O)N(C)CC(=O)Nc2ccncc2)cc1 | -8.2
Cc1ccc(C(=O)NC(=S)NCc2cccnc2)cc1 | -7.52
Fc1ccc(-n2c(Cc3ccccc3)nnc2SCc2nc(-c3ccc(Cl)cc3)no2)cc1 | -1.6
CC(=O)N1CCC(C(=O)NC2CCCc3c2cnn3-c2cc(F)cc(F)c2)CC1 (centres unmarked) | -4.52
C/C=C\C=C\C(=O)N1CC2(CC(c3cccc(NC(=O)COc4ccc(Cl)cc4)c3)=NO2)C[C@H]1C(N)=O (some centres unmarked) | -76.9
O=C(CN1CCC(n2nnc3cc(C(F)(F)F)ccc32)CC1)NNC(=O)c1ccco1 | -24.6

Compound | hERG current change (%, negative = inhibition) at 10uM [%]
Cc1cccc(N=c2oc3cc(O)ccc3cc2C(N)=O)c1 | -17.3
Cc1ccc(Oc2ccccc2/C=C/C(=O)O)cc1 | 14.6
CCCOc1ccc(/C=N/NC(=O)CN2CCCCC2)cc1OCC | -51.4
COC(=O)C(C)n1cnc2c(nnn2-c2cccc(Cl)c2)c1=O (centres unmarked) | -13.4
O=C(Nc1nccs1)c1ccc(Cl)cc1[N+](=O)[O-] | -9.1
c1ccc(C(c2ccccc2)c2noc(CN3CCC(c4ccncc4)CC3)n2)cc1 | -32.7
O=C(c1cc(-c2ccccn2)nc2ccc(Cl)cc12)N1CCN(CCc2ccccc2)CC1 | 6.73
CCOc1ccc2[nH]c(=O)c(CN(CC3CCCN3CC)C(=O)NCc3ccccc3)cc2c1 (centres unmarked) | -63.2
COc1ccc(CN(CC(=O)NCc2ccco2)C(=O)CNS(=O)(=O)c2ccc(C)cc2)cc1 | -63.3
N#C/C(=C\c1ccc(OCc2ccc(Br)cc2)cc1)C(=O)Nc1cccc(C(=O)O)c1 | 17.8
N#CC1(NC(=O)CSc2nnc(-c3ccccc3F)o2)CCCCC1 | -13.1
Cc1cc2oc(=O)cc(CN3CCN(Cc4ccccc4)CC3)c2cc1Cl | -22.8
O=C(CCNC(=O)C1CCN(S(=O)(=O)c2ccccc2)CC1)NCc1ccc(Cl)cc1 | 8.88
CC1CC(NS(=O)(=O)c2cc3c4c(c2)CCN4C(=O)CC3)CC(C)(C)C1 (centres unmarked) | -63.1
CCOC(=O)C1=C(C)NC(SC)=C(C#N)C1CC(C)C (centres unmarked) | -12.3
Cc1occc1C(=O)N1CCN(c2ccc(Cl)cc2)CC1 | -4.41
O=C(c1cc2nc(-c3ccccc3)cc(-c3ccccc3)n2n1)N1CCCC1 | 9.99
CCC(NC(=O)c1ccccc1NC(=O)c1ccco1)C(=O)NNC(=O)c1ccc(OC)cc1 (centres unmarked) | 10.3
Cc1ccc(NS(=O)(=O)c2c(C)nc3sccn3c2=O)c(C)c1 | -15.2
O=C(NCCO)/C(=C/c1ccc2c(c1)OCO2)NC(=O)c1ccc(Br)cc1 | -69.5
CCOc1ccc(/C=N/NC2=NCCCCC2)cc1 | -69.3
COc1ccc(CNC(=O)C/C(C)=N/NC(=O)c2ccc(OC)cc2OC)cc1 | -10.5
